These results are taken from PubChem BioAssay (EPA / NIEHS).

Structures are written as SMILES. Records with an inconclusive call do not appear. Calls of active or inactive are those of the source. Rule for the calls: active = hit-call score of the fitted dose curve at least 0.9, where 1 is the maximum; inconclusive = response in the unintended direction; inactive = score below 0.9.

Sequence of Estrogen receptor (Homo sapiens) (P03372 whole entry, looked up, the tested form may be a part): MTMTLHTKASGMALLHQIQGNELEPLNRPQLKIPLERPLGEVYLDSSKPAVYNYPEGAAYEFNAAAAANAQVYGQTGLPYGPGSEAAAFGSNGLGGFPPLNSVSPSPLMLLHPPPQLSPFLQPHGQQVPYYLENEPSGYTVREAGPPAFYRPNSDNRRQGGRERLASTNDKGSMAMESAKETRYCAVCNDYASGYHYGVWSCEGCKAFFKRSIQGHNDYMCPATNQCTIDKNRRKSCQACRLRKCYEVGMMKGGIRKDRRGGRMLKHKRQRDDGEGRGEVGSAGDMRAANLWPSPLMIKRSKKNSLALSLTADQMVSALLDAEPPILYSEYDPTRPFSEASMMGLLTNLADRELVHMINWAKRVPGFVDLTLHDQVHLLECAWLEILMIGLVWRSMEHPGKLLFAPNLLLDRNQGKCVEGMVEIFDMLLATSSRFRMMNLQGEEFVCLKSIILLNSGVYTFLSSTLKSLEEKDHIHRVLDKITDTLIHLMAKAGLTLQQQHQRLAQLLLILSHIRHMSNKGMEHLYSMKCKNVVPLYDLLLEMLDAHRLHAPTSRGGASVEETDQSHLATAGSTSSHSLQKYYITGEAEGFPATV
Sequence of Androgen Receptor/SRC-1 Co-activator, AR (gene 367) (P10275 whole entry, looked up): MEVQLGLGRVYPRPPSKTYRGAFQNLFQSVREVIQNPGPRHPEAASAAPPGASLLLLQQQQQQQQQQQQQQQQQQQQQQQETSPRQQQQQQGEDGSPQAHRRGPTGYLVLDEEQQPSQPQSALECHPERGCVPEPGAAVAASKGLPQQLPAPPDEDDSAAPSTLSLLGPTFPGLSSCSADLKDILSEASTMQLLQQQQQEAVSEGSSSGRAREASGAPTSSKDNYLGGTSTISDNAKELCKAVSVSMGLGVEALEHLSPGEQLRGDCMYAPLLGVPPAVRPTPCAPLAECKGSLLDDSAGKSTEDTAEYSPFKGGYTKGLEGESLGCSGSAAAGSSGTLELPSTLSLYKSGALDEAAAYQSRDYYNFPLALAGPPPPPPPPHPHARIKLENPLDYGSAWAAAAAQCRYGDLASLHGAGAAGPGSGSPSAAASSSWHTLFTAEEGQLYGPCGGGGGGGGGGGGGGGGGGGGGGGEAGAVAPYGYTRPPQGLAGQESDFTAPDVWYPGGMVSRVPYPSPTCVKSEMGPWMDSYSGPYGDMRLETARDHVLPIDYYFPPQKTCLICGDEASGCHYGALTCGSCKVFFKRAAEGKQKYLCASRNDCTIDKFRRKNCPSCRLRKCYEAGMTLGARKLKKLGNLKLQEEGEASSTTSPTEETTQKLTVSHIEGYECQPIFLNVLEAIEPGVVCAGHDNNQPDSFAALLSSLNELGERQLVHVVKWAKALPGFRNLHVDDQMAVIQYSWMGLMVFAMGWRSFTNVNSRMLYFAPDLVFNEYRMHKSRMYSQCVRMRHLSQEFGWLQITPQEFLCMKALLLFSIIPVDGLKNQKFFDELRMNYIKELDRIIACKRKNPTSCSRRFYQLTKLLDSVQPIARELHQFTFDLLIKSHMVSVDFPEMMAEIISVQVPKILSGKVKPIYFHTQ

The target in the first assay is Estrogen receptor (Homo sapiens) (UniProt P03372). Put plainly: OT_ER_ERaERa_0480: Odyssey Thera (OT) 8-hour HEK293T Protein-Complementation Assay for Estrogen Receptor-alpha/-alpha Homodimer (AID 2283351).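 Note: rise in fluorescence from reassembled reporter fragments on ERα LBD homodimer in nucleus or whole cell.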 The gist of the method:
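HEK293T cells stably expressing a PCA pair of ER alpha LBD (residues 310-547) were dosed for 8 hours. The gain in fluorescence intensity, nuclear for agonists and whole-cell for antagonists, was measured by laser scanning cytometry against DMSO vehicle.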
Turning to `CCC1COC(=O)O1` (stereo unspecified), the compound was called inactive.

With `CCCCC(C=O)CC` (stereo unspecified), the result was inactive.

Regarding `CCCCOCCOC(=O)COc1ccc(Cl)cc1Cl`, the result was inactive.

As for `Cc1ccc(C)c(OCCCC(C)(C)C(=O)O)c1`, the outcome was inactive.

Take `CCCCCCCCC(CO)CCCCCC` (stereo unspecified): the compound was called inactive.

On to `O=C(OCCc1ccccc1)c1ccccc1`, for which the compound was classed as inactive.

`O=C(O)c1ccc2c(c1)C(=O)OC2=O`: the outcome was inactive.

As to `C=C[C@@]1(C)CC(=O)[C@]2(O)[C@@]3(C)[C@@H](O)CCC(C)(C)[C@@H]3[C@H](O)[C@H](OC(C)=O)[C@@]2(C)O1`, the outcome was inactive.

Regarding `CC(C)(c1ccccc1)c1ccc(Nc2ccc(C(C)(C)c3ccccc3)cc2)cc1`, the result was inactive.

Turning to `COc1cc(O)c(C(=O)c2ccccc2)cc1S(=O)(=O)O`, the call was inactive.

In the case of `CCOC(=O)C1=NOC(c2ccccc2)(c2ccccc2)C1`, the outcome was inactive.

In the case of `O=C(O)CCC(=O)O`, the result was inactive.

In the case of `CCCCC(CC)COS(=O)(=O)O` (stereo unspecified), the outcome was inactive.

For the compound `CCC[Si](OC)(OC)OC`, the outcome was inactive.

In the case of `CC(=O)c1ccccc1O`, the compound was classed as inactive.

For the compound `CC(=O)/C=C/C1C(C)=CCCC1(C)C` (stereo unspecified), the call was inactive.

As a reminder, the AC50 is the concentration giving half of the maximal activity seen. As to `CCCCCCCCCC(C)=O`, the AC50 was 68.5 µM (active).

`C=C[Si](OCCOC)(OCCOC)OCCOC`: the compound was called inactive.

On to `Fc1ccc(Br)cc1`, for which the outcome was inactive.

With `COc1ccc(C(=O)c2ccccc2)c(O)c1`, the AC50 is 58.4 µM (active).

For `Cc1cc(C)n(CO)n1`, the outcome was inactive.

On to `CCOC(=O)c1ccccc1C`, for which the result was inactive.

As to `CCC(C)(O)CCCC(C)C` (stereo unspecified), the call was inactive.

With `CCCCNC(=S)NCCCC`, the call was inactive.

As to `Cc1c(C(=O)c2c[nH]n(C)c2=O)ccc(S(C)(=O)=O)c1C1=NOCC1`, the compound was called inactive.

Turning to `Oc1ccc(-c2ccccc2)c(Cl)c1`, the AC50 was 12.2 µM (active).

For the compound `CO[Si](C)(C)OC`, the outcome was inactive.

As for `CC(C)=CCCC(C)=CC#N`, the compound was called inactive.

Regarding `O=C(Oc1ccccc1)c1ccccc1O`, the result was inactive.

In the case of `C1CNCCN1`, the call was inactive.

For the compound `CC(=O)OCc1ccccc1`, the compound was called inactive.

For the compound `CC(=O)OC1CCCCC1C(C)(C)C` (stereo unspecified), the compound was called inactive.

On to `CCCCCCCCCCCCCC(=O)OC(C)C`, for which the compound was classed as inactive.

For the compound `N#Cc1ccc(C(c2ccc(C#N)cc2)n2cncn2)cc1`, the compound was classed as inactive.

As for `CCCCCC(=O)OCC`, the outcome was inactive.

Take `CC1(C)[C@@H]2CC[C@@]1(C)C(=O)C2`: the result was inactive.

Turning to `CC1=CCC2CC1C2(C)C` (stereo unspecified), the outcome was inactive.

Turning to `CC(=O)OC(C)c1ccccc1` (stereo unspecified), the compound was classed as inactive.

Another assay deals with Estrogen receptor (Homo sapiens) + Estrogen receptor beta (Homo sapiens) (UniProt P03372+Q92731). Put plainly: OT_ER_ERaERb_0480: Odyssey Thera (OT) 8-hour HEK293T Protein-Complementation Assay for Estrogen Receptor-alpha/-beta Heterodimer (AID 2283352). The gist of the method: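 Compound added to HEK293T cells carrying split-reporter-tagged ER-alpha and ER-beta LBDs, incubated 8 hours, then imaged by laser scanning cytometer. Signal rise in nucleus, or nucleus and cytoplasm, over vehicle was fitted in the positive direction.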
Sequence of Estrogen receptor (Homo sapiens) + Estrogen receptor beta (Homo sapiens) (P03372 whole entry, looked up): as the sequence (P03372 whole entry, looked up, the tested form may be a part) above
Sequence of Estrogen receptor (Homo sapiens) + Estrogen receptor beta (Homo sapiens) (Q92731 whole entry, looked up): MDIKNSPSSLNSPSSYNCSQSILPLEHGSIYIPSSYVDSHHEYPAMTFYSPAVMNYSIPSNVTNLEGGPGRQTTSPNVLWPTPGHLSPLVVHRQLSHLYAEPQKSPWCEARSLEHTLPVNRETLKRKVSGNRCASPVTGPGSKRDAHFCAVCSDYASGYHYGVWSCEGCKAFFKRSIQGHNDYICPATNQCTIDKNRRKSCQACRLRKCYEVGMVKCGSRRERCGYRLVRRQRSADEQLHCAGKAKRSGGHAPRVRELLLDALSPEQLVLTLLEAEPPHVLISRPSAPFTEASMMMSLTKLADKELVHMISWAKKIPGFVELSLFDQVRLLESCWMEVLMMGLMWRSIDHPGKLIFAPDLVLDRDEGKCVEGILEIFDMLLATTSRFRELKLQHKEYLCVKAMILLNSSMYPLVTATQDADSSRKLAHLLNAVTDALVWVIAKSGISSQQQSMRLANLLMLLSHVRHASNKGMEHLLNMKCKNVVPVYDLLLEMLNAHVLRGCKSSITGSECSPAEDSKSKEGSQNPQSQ
For the compound `CCCCC(C=O)CC` (stereo unspecified), the outcome was inactive.

For the compound `CCCCOCCOC(=O)COc1ccc(Cl)cc1Cl`, the outcome was inactive.

For the compound `Cc1ccc(C)c(OCCCC(C)(C)C(=O)O)c1`, the outcome was inactive.

Take `CCCCCCCCC(CO)CCCCCC` (stereo unspecified): the result was inactive.

Turning to `O=C(O)c1ccc2c(c1)C(=O)OC2=O`, the result was inactive.

On to `C=C[C@@]1(C)CC(=O)[C@]2(O)[C@@]3(C)[C@@H](O)CCC(C)(C)[C@@H]3[C@H](O)[C@H](OC(C)=O)[C@@]2(C)O1`, for which the result was inactive.

For the compound `COc1cc(O)c(C(=O)c2ccccc2)cc1S(=O)(=O)O`, the outcome was inactive.

Take `CCOC(=O)C1=NOC(c2ccccc2)(c2ccccc2)C1`: the result was inactive.

Regarding `CCCCC(CC)COS(=O)(=O)O` (stereo unspecified), the result was inactive.

Turning to `CCC[Si](OC)(OC)OC`, the result was inactive.

In the case of `CCCCCCCCCC(C)=O`, the outcome was inactive.

As to `COc1ccc(C(=O)c2ccccc2)c(O)c1`, the AC50 was 31 µM (active).

As for `CCOC(=O)c1ccccc1C`, the outcome was inactive.

Take `CCCCNC(=S)NCCCC`: the outcome was inactive.

On to `Cc1c(C(=O)c2c[nH]n(C)c2=O)ccc(S(C)(=O)=O)c1C1=NOCC1`, for which the outcome was inactive.

Turning to `Oc1ccc(-c2ccccc2)c(Cl)c1`, the AC50 is 12.2 µM (active).

As for `CO[Si](C)(C)OC`, the outcome was inactive.

Take `C1CNCCN1`: the result was inactive.

Regarding `CC(=O)OCc1ccccc1`, the outcome was inactive.

In the case of `CC(=O)OC1CCCCC1C(C)(C)C` (stereo unspecified), the result was inactive.

Turning to `CCCCCCCCCCCCCC(=O)OC(C)C`, the result was inactive.

Regarding `N#Cc1ccc(C(c2ccc(C#N)cc2)n2cncn2)cc1`, the outcome was inactive.

Consider `CCCCCC(=O)OCC`, for which the outcome was inactive.

Turning to `CC1(C)[C@@H]2CC[C@@]1(C)C(=O)C2`, the result was inactive.

`CC1=CCC2CC1C2(C)C` (stereo unspecified): the outcome was inactive.

Regarding `CC(=O)OC(C)c1ccccc1` (stereo unspecified), the outcome was inactive.

The target of another assay is Androgen Receptor/SRC-1 Co-activator, AR (gene 367) (UniProt P10275). Put plainly: OT_AR_ARSRC1_0960: Odyssey Thera (OT) 16-hour HEK293T Protein-Complementation Assay for Androgen Receptor/SRC-1 Co-activator (AID 2283353).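 Note: actives raise the signal above DMSO so potency reflects increased AR and SRC-1 complex.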 The gist of the method:
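Endpoint is gain-of-signal N/C fluorescence ratio in the 488 nm channel versus DMSO, from at least 400 cells per image, measured 16 h post-dosing. Cells: HEK293T stably carrying split-Venus AR/SRC-1 complementation constructs.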
As to `Cc1ccc(C)c(OCCCC(C)(C)C(=O)O)c1`, the outcome was inactive.

Regarding `O=C(O)c1ccc2c(c1)C(=O)OC2=O`, the result was inactive.

As for `COc1cc(O)c(C(=O)c2ccccc2)cc1S(=O)(=O)O`, the compound was called inactive.

For `CCC[Si](OC)(OC)OC`, the outcome was inactive.

For `CCCCCCCCCC(C)=O`, the compound was called inactive.

In the case of `COc1ccc(C(=O)c2ccccc2)c(O)c1`, the outcome was inactive.

With `Cc1c(C(=O)c2c[nH]n(C)c2=O)ccc(S(C)(=O)=O)c1C1=NOCC1`, the compound was classed as inactive.

On to `Oc1ccc(-c2ccccc2)c(Cl)c1`, for which the AC50 is 40 µM (active).

As for `CC(=O)OCc1ccccc1`, the result was inactive.

In the case of `CC(=O)OC1CCCCC1C(C)(C)C` (stereo unspecified), the outcome was inactive.

Regarding `CCCCCCCCCCCCCC(=O)OC(C)C`, the result was inactive.

With `N#Cc1ccc(C(c2ccc(C#N)cc2)n2cncn2)cc1`, the result was inactive.

The target is the same in the next assay. Put plainly: OT_AR_ARSRC1_0480: Odyssey Thera (OT) 8-hour HEK293T Protein-Complementation Assay for Androgen Receptor/SRC-1 Co-activator (AID 2283354).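 Note: hits raise the complementation signal above DMSO so AC50 marks enhancers.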 The gist of the method:
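Split-Venus PCA, stable HEK293T, AR/SRC-1 fusions; 8 h exposure. Readout: 488nm N/C fluorescence ratio, ≥400 cells/image; fitted upward vs DMSO baseline.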
In the case of `Cc1ccc(C)c(OCCCC(C)(C)C(=O)O)c1`, the compound was classed as inactive.

Turning to `COc1cc(O)c(C(=O)c2ccccc2)cc1S(=O)(=O)O`, the compound was called inactive.

In the case of `CCC[Si](OC)(OC)OC`, the compound was classed as inactive.

Take `CCCCCCCCCC(C)=O`: the compound was classed as inactive.

On to `COc1ccc(C(=O)c2ccccc2)c(O)c1`, for which the compound was called inactive.

Take `Oc1ccc(-c2ccccc2)c(Cl)c1`: the AC50 is 31.5 µM (active).

For `CC(=O)OCc1ccccc1`, the call was inactive.

On to `CC(=O)OC1CCCCC1C(C)(C)C` (stereo unspecified), for which the outcome was inactive.

Regarding `CCCCCCCCCCCCCC(=O)OC(C)C`, the compound was called inactive.

Consider `N#Cc1ccc(C(c2ccc(C#N)cc2)n2cncn2)cc1`, for which the compound was called inactive.
